A structure can be active in one record and inactive in another. The source made the active and inactive calls. The calls were made as follows: active = hit-call score of the fitted dose curve at least 0.9, where 1 is the maximum; inactive = score below 0.9.
Assay: CCTE_Shafer_MEA_acute_firing_rate_mean: CCTE's Neural Acute Assay for Mean Firing Rate, Shafer Lab (AID 2284009)
Experimental: CCTE_Shafer_MEA_acute assay is conducted using Axion Biosystems 48 well microelectrode array (MEA) plates and Maestro recording system. Each well of the MEA plate contains a grid of 16 microelectrodes embedded in the culture surface. Electrically active cells, such as neurons, can be cultured over the electrodes, and electrical activity in these cells can be recorded extracellularly. The spontaneous firing of neurons is captured from each electrode on a microsecond timescale providing both temporally and spatially precise data. […] The CCTE_Shafer_MEA_acute assay uses primary cultures of rat cortical neurons. As these cultures mature over time, neural networks develop functional activity and form cohesive networks in which electrical activity can be highly coordinated. Baseline 40-minute recordings are made on days post-plating 13 or 15, followed by a secondary 40-minute recording after chemical exposure.CCTE_Shafer_MEA_acute_firing_rate_mean is a component of the CCTE_Shafer_MEA_acute assay. It measures the frequency number of spikes (action potential firings) as the total number of spikes divided by the length of the recording in a microelectrode array (MEA) using Axion Biosystems Maestro 768 channel amplifier with the AxIS adaptive spike detector. The firing rate is divided by the number of electrodes to report a well-mean value. The recordings before and after chemical treatment are used to calculate a percent change in the mean firing rate in each well.Data from the assay component CCTE_Shafer_MEA_acute_firing_rate_mean was analyzed into 1 assay endpoint. This assay endpoint, CCTE_Shafer_MEA_acute_firing_rate_mean, was analyzed in the negative analysis fitting direction relative to DMSO as the negative control and baseline of activity. Using a type of functional reporter, gain or loss-of-signal activity can be used to understand electrical activity.
Spontaneous activity in the cortical cultures was recorded using an Axion Biosystems Maestro 768 channel amplifier and Axion Integrated Studios (AxIS) v1.8 (or later) software. The amplifier recorded from all channels simultaneously (gain = 1200 x; sampling rate = 12.5 kHz/channel): raw signals were filtered with a Butterworth band-pass filter (300-5000 Hz), which filters out slower local field potentials leaving only fast potentials, i.e., "spikes", arising from extracellular currents associated with action potentials (Pine 2006; Wheeler and Nam 2011). On-line spike detection of filtered signals was conducted with the AxIS adaptive spike detector, using a threshold of 8x the root mean squared (rms) noise on each channel. Any electrodes with rms noise levels greater than 5 uV were grounded (e.g., no data were recorded). Once grounded, an electrode was grounded for the duration of the experiment. All recordings were conducted at 37 C. Wells were deemed usable if on the day of the exposure >/= 10 electrodes were active (defined as >/= 5 spikes/min). On DIV 13 or 15, a minimum of three wells from one cortical culture preparation were treated with each compound (0.03-40 uM). Prior to recording baseline activity, each mwMEA plate was placed in the Maestro at 37 C and allowed to sit for 20 min while firing rates stabilized. Baseline activity (40 min) was recorded before the addition of each compound. An additional 40 min of spontaneous activity was recorded in the presence of each compound. Changes in network parameters relative to baseline were assessed following compound treatment.

Structure (SMILES)	outcome	AC50
c1cc[n+]2c(c1)-c1cccc[n+]1CC2	inactive	
[Cd+2].[Cl-].[Cl-]	inactive	
CCCC[N+](CCCC)(CCCC)CCCC		3.01 nM (active)
CC1(C)[C@H](C(=O)O[C@H](C#N)c2cccc(Oc3ccccc3)c2)[C@@H]1C=C(Br)Br		1620 nM (active)
CP(=O)(O)CC[C@H](N)C(=O)O	inactive	
CC1(C)[C@@H](C=C(Cl)Cl)[C@@H]1C(=O)O[C@@H](C#N)c1ccc(F)c(Oc2ccccc2)c1		2970 nM (active)
Cc1ccc(OP(=O)(Oc2ccc(C)cc2)Oc2ccc(C)cc2)cc1 (tested in a mixture with another compound)		4200 nM (active)
O=[N+]([O-])O	inactive	88.5 nM (active)
O=c1c2ccccc2c(=O)c2c1cc(Cl)c1[nH]c3c([nH]c12)c(Cl)cc1c(=O)c2ccccc2c(=O)c13	inactive	
Oc1ccc(C2(c3ccc(O)cc3)c3ccccc3-c3ccccc32)cc1		8.83 nM (active)
O=C(O)CNCP(=O)(O)O	inactive	
CC1(C)[C@H](C=C(Cl)Cl)[C@@H]1C(=O)O[C@@H](C#N)c1cccc(Oc2ccccc2)c1	inactive	
C#CCN(C)[C@H](C)Cc1ccccc1	inactive	
CP(=O)(O)CCC(N)C(=O)O (stereo unspecified)	inactive	
COc1ccc(CO)cc1	inactive	
